Test results from PubChem BioAssay AID1420 (Emory University Molecular Libraries Screening Center, 2008).
The campaign covered roughly 1,100 compounds. About 65 (6%) were called active. The rule behind the calls is not given here. Only a sample is shown. Results with a measured potency or affinity are listed apart.

biological target: Calpain-2 catalytic subunit (Sus scrofa) (UniProt P43367); assay: m-calpain protease blockers, concentration series – biochemical, fluorogenic peptide substrate, dose response (AID 1420); settings: purified calpain II, 30 min; series mostly up to 50 µM
Sequence (P43367 whole entry, looked up): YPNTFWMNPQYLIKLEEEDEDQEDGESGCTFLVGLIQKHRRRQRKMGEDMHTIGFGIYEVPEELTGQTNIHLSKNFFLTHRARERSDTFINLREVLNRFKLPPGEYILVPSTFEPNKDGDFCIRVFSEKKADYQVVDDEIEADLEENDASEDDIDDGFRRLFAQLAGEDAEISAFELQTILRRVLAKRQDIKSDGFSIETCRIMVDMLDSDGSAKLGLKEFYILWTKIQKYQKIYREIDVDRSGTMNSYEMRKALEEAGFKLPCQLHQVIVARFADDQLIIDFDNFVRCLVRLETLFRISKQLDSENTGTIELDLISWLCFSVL

| Compound | outcome |
| --- | --- |
| O=C(NNC(=O)c1cc(OCC(F)(F)F)ccc1OCC(F)(F)F)c1cccc(C(F)(F)F)c1 | inactive |
| CN(C)c1cccc(C(=O)OCC(=O)Nc2ccccc2Cl)c1 | inactive |
| CCOC(=O)C(C)Oc1ccc(OCc2ccccc2)cc1 (stereo not drawn) | inactive |
